What all share (assay): HT-SELEX; high values mean tight binding
Holding throughout (conditions): protein: recombinant; vector His6-GST; dsDNA, one strand shown

Assay [1] concerns the target T1, SALL4 ZFC4 WT (HT-SELEX) (Mus musculus, UniProt Q8BX22 870-940).
T1 sequence: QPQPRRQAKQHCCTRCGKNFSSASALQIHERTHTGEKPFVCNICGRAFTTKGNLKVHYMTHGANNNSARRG
Summed up:
(§1)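 Residues 870–940 of mouse SALL4, forming zinc finger cluster 4, were expressed recombinantly, purified, and 1 µg was incubated with library DNA (1.5 µg first cycle, 200 ng later) in 100 µl of 10 mM Tris–HCl pH 7.5, 50 mM NaCl, poly(dI-dC) and DTT for 10 min at room temperature. Washed Ni2+ bead-captured complexes were PCR-amplified and reselected for up to 6 cycles in triplicate, and the products were sequenced on MiSeq and scanned for 6-mers. Binding signal is the fold change in each canonical k-mer's read fraction compared with the initial random library.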

Assay [2] concerns the target T2, SALL4 ZFC4 R900W (HT-SELEX) (Mus musculus, UniProt Q8BX22 870-940, R900W).
T2 sequence: T1 sequence with R31W
Summed up: as §1

For assay [3], the target named is T3, SALL4 ZFC4 G921D (HT-SELEX) (Mus musculus, UniProt Q8BX22 870-940, G921D).
T3 sequence: T1 sequence with G52D
In short, it runs like this: as §1

Experimental findings from publication PMC9838217, “Structure of SALL4 zinc finger domain reveals link between AT-rich DNA binding and Okihiro syndrome” are described below.

Where a chain is given by its changes, count along the chain named.

As to ACCAGT, the values for the binding signal in assay [1], in assay [2] and in assay [3] were 0.8 ± 0.0267 fold-change vs cycle 0, 0.969 ± 0.0358 fold-change vs cycle 0 and 0.994 ± 0.0294 fold-change vs cycle 0, respectively.

As for AGTAGG, the binding signal in assay [1] was 0.864 ± 0.0537 fold-change vs cycle 0; in assay [2], 0.972 ± 0.0557 fold-change vs cycle 0; in assay [3] it was 0.989 ± 0.0263 fold-change vs cycle 0.

On to GAAGAC, for which the binding signal in assay [1] was 0.8159 ± 0.00405 fold-change vs cycle 0; in assay [2] it was 0.962 ± 0.00987 fold-change vs cycle 0; in assay [3], 0.993 ± 0.0221 fold-change vs cycle 0.

Regarding TGAAAA, the binding signal is 2.04 ± 0.151 fold-change vs cycle 0 in assay [1], 1.73 ± 0.0528 fold-change vs cycle 0 in assay [2] and 1.57 ± 0.0962 fold-change vs cycle 0 in assay [3].

Regarding TACACA, the binding signal in assay [1] is 1.21 ± 0.07 fold-change vs cycle 0; in assay [2], 1.3 ± 0.0721 fold-change vs cycle 0; in assay [3], 1.29 ± 0.0617 fold-change vs cycle 0.

For AACACG, the binding signal stood at 0.6337 ± 0.00219 fold-change vs cycle 0 in assay [1], 0.737 ± 0.0205 fold-change vs cycle 0 in assay [2] and 0.823 ± 0.0377 fold-change vs cycle 0 in assay [3].

For the sequence ATCTTA, the binding signal was 2.21 ± 0.106 fold-change vs cycle 0 in assay [1], 2.19 ± 0.133 fold-change vs cycle 0 in assay [2] and 1.92 ± 0.224 fold-change vs cycle 0 in assay [3].

TAGGCA: the binding signal was 0.578 ± 0.0216 fold-change vs cycle 0 in assay [1], 0.648 ± 0.0255 fold-change vs cycle 0 in assay [2] and 0.751 ± 0.038 fold-change vs cycle 0 in assay [3].

As for AAGTAA, the binding signal stood at 2.17 ± 0.0689 fold-change vs cycle 0 in assay [1], 2.26 ± 0.152 fold-change vs cycle 0 in assay [2] and 1.91 ± 0.204 fold-change vs cycle 0 in assay [3].

As to CATCAG, the binding signal worked out at 0.861 ± 0.0198 fold-change vs cycle 0 in assay [1], 0.967 ± 0.0193 fold-change vs cycle 0 in assay [2] and 0.996 ± 0.0231 fold-change vs cycle 0 in assay [3].

Regarding ACAGTC, the binding signal in assay [1] was found to be 0.718 ± 0.0285 fold-change vs cycle 0; in assay [2], 0.8733 ± 0.00718 fold-change vs cycle 0; in assay [3], 0.889 ± 0.0202 fold-change vs cycle 0.

Take CAAACG: the values for the binding signal in assay [1], in assay [2] and in assay [3] were 0.563 ± 0.00697 fold-change vs cycle 0, 0.704 ± 0.014 fold-change vs cycle 0 and 0.777 ± 0.055 fold-change vs cycle 0, respectively.

For GTTAAA, the figures for the binding signal in assay [1], in assay [2] and in assay [3] were 1.66 ± 0.0709 fold-change vs cycle 0, 1.8 ± 0.123 fold-change vs cycle 0 and 1.61 ± 0.154 fold-change vs cycle 0, respectively.

On to ACAGAG, for which the results for the binding signal in assay [1], in assay [2] and in assay [3] were 0.763 ± 0.0507 fold-change vs cycle 0, 0.916 ± 0.013 fold-change vs cycle 0 and 0.96 ± 0.0385 fold-change vs cycle 0, respectively.

Consider ACCCAG, for which the binding signal in assay [1] came out at 0.455 ± 0.0148 fold-change vs cycle 0; in assay [2], 0.526 ± 0.0133 fold-change vs cycle 0; in assay [3], 0.628 ± 0.0574 fold-change vs cycle 0.

With AGGGGG, the binding signal in assay [1] amounted to 0.323 ± 0.0254 fold-change vs cycle 0; in assay [2], 0.375 ± 0.0258 fold-change vs cycle 0; in assay [3], 0.443 ± 0.0497 fold-change vs cycle 0.

In the case of ACCAGC, the binding signal was determined as 0.312 ± 0.0135 fold-change vs cycle 0 in assay [1], 0.369 ± 0.00921 fold-change vs cycle 0 in assay [2] and 0.497 ± 0.0437 fold-change vs cycle 0 in assay [3].

As for AACAGC, the figures for the binding signal in assay [1], in assay [2] and in assay [3] were 0.555 ± 0.024 fold-change vs cycle 0, 0.644 ± 0.0188 fold-change vs cycle 0 and 0.761 ± 0.0273 fold-change vs cycle 0, respectively.

Regarding TACGGA, the values for the binding signal in assay [1], in assay [2] and in assay [3] were 0.719 ± 0.0383 fold-change vs cycle 0, 0.834 ± 0.0149 fold-change vs cycle 0 and 0.856 ± 0.0265 fold-change vs cycle 0, respectively.

Take ACAGAA: the binding signal in assay [1] was 1.26 ± 0.036 fold-change vs cycle 0; in assay [2], 1.37 ± 0.0837 fold-change vs cycle 0; in assay [3] it was 1.3 ± 0.0881 fold-change vs cycle 0.

Take CTTGAA: the binding signal in assay [1] was found to be 1.25 ± 0.0309 fold-change vs cycle 0; in assay [2] it was 1.42 ± 0.0651 fold-change vs cycle 0; in assay [3], 1.32 ± 0.0914 fold-change vs cycle 0.

With AGCAGG, the binding signal came to 0.42 ± 0.0145 fold-change vs cycle 0 in assay [1], 0.478 ± 0.0232 fold-change vs cycle 0 in assay [2] and 0.561 ± 0.0608 fold-change vs cycle 0 in assay [3].

Consider AAAGTC, for which the binding signal in assay [1] amounted to 1.1 ± 0.0483 fold-change vs cycle 0; in assay [2], 1.25 ± 0.0636 fold-change vs cycle 0; in assay [3], 1.24 ± 0.0652 fold-change vs cycle 0.

For CTGATC, the binding signal in assay [1] stood at 0.794 ± 0.0362 fold-change vs cycle 0; in assay [2] it was 0.948 ± 0.0293 fold-change vs cycle 0; in assay [3], 1.02 ± 0.0279 fold-change vs cycle 0.

As to CACCTC, the binding signal amounted to 0.511 ± 0.0163 fold-change vs cycle 0 in assay [1], 0.563 ± 0.0344 fold-change vs cycle 0 in assay [2] and 0.689 ± 0.0609 fold-change vs cycle 0 in assay [3].

On to AGACTA, for which the binding signal in assay [1] stood at 1.31 ± 0.0607 fold-change vs cycle 0; in assay [2], 1.47 ± 0.0959 fold-change vs cycle 0; in assay [3], 1.41 ± 0.0994 fold-change vs cycle 0.

For TTATAA, the binding signal in assay [1] was determined as 4.21 ± 0.59 fold-change vs cycle 0; in assay [2], 2.77 ± 0.289 fold-change vs cycle 0; in assay [3], 2.3 ± 0.394 fold-change vs cycle 0.

As to GAAGCC, the binding signal was determined as 0.311 ± 0.0191 fold-change vs cycle 0 in assay [1], 0.3714 ± 0.00344 fold-change vs cycle 0 in assay [2] and 0.514 ± 0.0635 fold-change vs cycle 0 in assay [3].

As to CAGTCG, the binding signal in assay [1] was 0.32 ± 0.0306 fold-change vs cycle 0; in assay [2], 0.389 ± 0.0206 fold-change vs cycle 0; in assay [3] it was 0.497 ± 0.0334 fold-change vs cycle 0.

Consider TCCACA, for which the values for the binding signal in assay [1], in assay [2] and in assay [3] were 0.698 ± 0.0439 fold-change vs cycle 0, 0.806 ± 0.0256 fold-change vs cycle 0 and 0.842 ± 0.0543 fold-change vs cycle 0, respectively.
